Source: PubChem BioAssay (EPA / NIEHS)
Results filed as inconclusive are left out. The source made the active and inactive calls. How the source made its calls, unless noted: active means hit-call score of the fitted dose curve at least 0.9, where 1 is the maximum; inactive means score below 0.9.

Assays:
[1] = target: Estrogen-related receptor gamma (Homo sapiens) (UniProt P62508); experiment: ATG_ERRg_TRANS: Attagene TRANS-FACTORIAL HepG2 Assay for human Estrogen-Related Receptor gamma (ERRg) (AID 2282977; active means hit-call score of the fitted dose curve at least 0.9, where 1 is the maximum;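 further: hits increase reporter signal over DMSO so potencies reflect activators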); settings: HepG2 Attagene TRANS reporter, ERRg transactivation
Method in brief: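 Exogenous NR-Gal4 chimera activity measured as reporter transcript induction after 24 h in transiently transfected HepG2 cells. RNA reverse-transcribed, PCR-amplified, 6-FAM-labelled and resolved by capillary electrophoresis; increase over DMSO baseline.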

[2] = target: Oxysterols receptor LXR-alpha (Homo sapiens) (UniProt Q13133); experiment: ATG_LXRa_TRANS: Attagene TRANS-FACTORIAL HepG2 Assay for human Liver X Receptor alpha (LXRa) (AID 2282980; active means hit-call score of the fitted dose curve at least 0.9, where 1 is the maximum); settings: HepG2 Attagene TRANS reporter, LXRa transactivation
Method in brief: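 Read-out: reporter transcript levels by RT-PCR plus capillary electrophoresis, fluorescence intensity. Transiently transfected HepG2, exogenous NR-GAL4 chimera, GAL4-UAS reporters; 24 h compound exposure. Activity = increase over DMSO negative control.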

[3] = target: Transcriptional activator Myb (Homo sapiens) (UniProt P10242); experiment: ATG_Myb_CIS: Attagene CIS-FACTORIAL HepG2 Assay for human Myeloblastosis (Myb) Proto-Oncogene Transcription Factor (AID 2282986); settings: HepG2 Attagene CIS-FACTORIAL Myb reporter transcription; actives raise or lower the signal
Method in brief: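 In this HepG2 transient-transfection format, cis-regulated reporter mRNA is quantified 24 h post-dosing by RT-PCR with capillary electrophoresis, fitted bidirectionally to DMSO baseline.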

[4] = target: Nuclear respiratory factor 1 (Homo sapiens) (UniProt Q16656); experiment: ATG_NRF1_CIS: Attagene CIS-FACTORIAL HepG2 Assay for human Nuclear Respiratory Factor 1 (NRF1) Orphan Gene (AID 2282987); settings: HepG2 NRF1 cis-element reporter, Attagene multiplex; actives raise or lower the signal
Method in brief: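 Using DMSO as baseline, gain- or loss-of-signal was fitted for reporter mRNA levels in HepG2 cells transiently transfected with cis-regulated reporter units. Samples were taken 24 h after dosing and read by RT-PCR with capillary electrophoresis.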

[5] = ATG_NFI_CIS: Attagene CIS-FACTORIAL HepG2 Assay for human Nuclear Factor I (NFI) (AID 2282989); settings: HepG2 cis-regulatory reporter, NFI response element transcription; actives raise or lower the signal
Method in brief: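 Reporter transcription driven by endogenous transcription factors in HepG2 cells; 24 h treatment. Quantitation by labelled RT-PCR fragments on capillary electrophoresis, gain- or loss-of-signal relative to DMSO.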

[6] = target: Myc proto-oncogene protein (Homo sapiens) (UniProt P01106); experiment: ATG_Myc_CIS: Attagene CIS-FACTORIAL HepG2 Assay for human Myelocytomatosis (Myc) Proto-Oncogene Transcription Factor (AID 2282990); settings: HepG2, Attagene cis-reporter transcription factor activity; actives raise or lower the signal
Method in brief: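 Multiplexed cis-reporter transcription in HepG2 cells after 24 h chemical treatment. Reporter mRNA measured by RT-PCR and capillary electrophoresis fluorescence; activity fitted bidirectionally against DMSO control.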

[7] = ATG_NRF2_ARE_CIS: Attagene CIS-FACTORIAL HepG2 Assay for human Nuclear Factor Erythroid 2 Related Factor 2 (NFR2) response to Antioxidant Response Elements (ARE) (AID 2282992); settings: HepG2 Attagene ARE/NRF2 reporter, transcription factor activity; actives raise or lower the signal
Method in brief: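 Readout: reporter mRNA quantified by RT-PCR plus FAM-labelled primer extension, HpaI digestion and capillary electrophoresis, 24 h after dosing transfected HepG2 cells. Gain or loss of signal is fitted bidirectionally against DMSO baseline.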

[8] = ATG_Oct_MLP_CIS: Attagene CIS-FACTORIAL HepG2 Assay for human Octamer-Binding Transcription Factor (Oct) (AID 2282993); settings: HepG2 Attagene cis-factorial Oct reporter, mRNA; actives raise or lower the signal
Method in brief: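 Transfected HepG2 cells, 24 h treatment. Reporter mRNA quantified by RT-PCR–capillary electrophoresis; bidirectional fitting against DMSO.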

[9] = target: Cellular tumor antigen p53 (Homo sapiens) (UniProt P04637); experiment: ATG_p53_CIS: Attagene CIS-FACTORIAL HepG2 Assay for human p53 Transcription Factor (AID 2282994); settings: HepG2 p53 cis-element reporter, Attagene mRNA; actives raise or lower the signal
Method in brief: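 Read-out: reporter mRNA by RT-PCR plus capillary electrophoresis with fluorescence detection. Human HepG2 liver cells carried transfected multi-reporter cis-element constructs, dosed 24 h. Gain or loss of signal fitted bidirectionally against DMSO control.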

[10] = target: Glucocorticoid receptor (Homo sapiens) (UniProt P04150); experiment: ATG_GR_TRANS: Attagene TRANS-FACTORIAL HepG2 Assay for human Glucocorticoid Receptor (GR) (AID 2282978; active means hit-call score of the fitted dose curve at least 0.9, where 1 is the maximum;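 further: activators score as hits since higher reporter transcript over DMSO is fitted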); settings: HepG2 Attagene TRANS GR reporter, mRNA transcription
Method in brief: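 Exogenous NR-GAL4 fusion activity was assessed through induced GAL4-UAS reporter transcripts in transfected human HepG2 cells, quantified after 24 h by RT-PCR and fluorescent capillary electrophoresis with DMSO as baseline.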

[11] = target: Bile acid receptor (Homo sapiens) (UniProt Q96RI1); experiment: ATG_FXR_TRANS: Attagene TRANS-FACTORIAL HepG2 Assay for Farnesoid X Receptor (FXR) (AID 2282979; active means hit-call score of the fitted dose curve at least 0.9, where 1 is the maximum;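 further: hits raise reporter mRNA above DMSO so AC50 marks FXR activation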); settings: HepG2 Attagene TRANS FXR-GAL4 reporter transcription
Method in brief: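 Read-out: fluorescent reporter transcripts quantified by capillary electrophoresis after RT-PCR of total RNA. Source cells were HepG2 transiently carrying chimeric NR-GAL4 plus GAL4-UAS reporter units, dosed 24 h. Activity fitted upward relative to DMSO baseline.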

[12] = ATG_M_06_TRANS: Attagene TRANS-FACTORIAL HepG2 Assay for M06 Transcription Factor (Internal Marker) (AID 2282983; active means hit-call score of the fitted dose curve at least 0.9, where 1 is the maximum); settings: HepG2 Attagene TRANS M06 internal marker reporter
Method in brief: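 Read-out: fluorescent reporter cDNA fragments resolved by capillary electrophoresis after RT-PCR and HpaI cut. Source cells were HepG2 carrying transfected multi-reporter GAL4 constructs, dosed 24 h. Increase over DMSO control analysed.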

[13] = target: Nuclear receptor subfamily 4 group A member 2 (Homo sapiens) (UniProt P43354); experiment: ATG_NURR1_TRANS: Attagene TRANS-FACTORIAL HepG2 Assay for human Nuclear Receptor Related Protein 1 (NURR1) (AID 2282985; active means hit-call score of the fitted dose curve at least 0.9, where 1 is the maximum); settings: HepG2 Attagene TRANS reporter, mRNA readout
Method in brief: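 Chimeric NR-Gal4 fusion activity measured in HepG2 after 24 h treatment. Reporter transcripts detected by RT-PCR and capillary electrophoresis fluorescence; positive-direction curve fitting against DMSO.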

[14] = ATG_NF_kB_CIS: Attagene CIS-FACTORIAL HepG2 Assay for human Nuclear Factor Kappa B (NF-kB) (AID 2282991); settings: HepG2 Attagene cis-factorial NF-kB reporter mRNA; actives raise or lower the signal
Method in brief: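 Endpoint from a 52-component multiplexed HepG2 reporter panel: cis-regulated transcription units transiently transfected, 24 h dosing, reporter mRNA quantified by RT-PCR and capillary electrophoresis, scored as increase or decrease against DMSO.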

[15] = target: Hepatocyte nuclear factor 4-alpha (Homo sapiens) (UniProt P41235); experiment: ATG_HNF4a_TRANS: Attagene TRANS-FACTORIAL HepG2 Assay for human Hepatocyte Nuclear Factor 4 alpha (HNF4a) (AID 2282982; active means hit-call score of the fitted dose curve at least 0.9, where 1 is the maximum); settings: HepG2 HNF4a transactivation reporter, mRNA readout
Method in brief: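 In this trans-factorial format, a chimeric HNF4a-GAL4 fusion drives a GAL4-UAS reporter in transfected HepG2 liver cells. After 24 h treatment, reporter mRNA induction is measured by RT-PCR with capillary electrophoresis, relative to DMSO.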

[16] = ATG_M_32_TRANS: Attagene TRANS-FACTORIAL HepG2 Assay for M32 Transcription Factor (Internal Marker) (AID 2282984; active means hit-call score of the fitted dose curve at least 0.9, where 1 is the maximum;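 on outcome: transcript level of a background control reporter unit measured by RT-PCR and capillary electrophoresis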); settings: HepG2 Attagene TRANS M32 internal marker reporter
Method in brief: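 After 24 h dosing of transfected HepG2 cells, total RNA was reverse-transcribed, reporter sequences PCR-amplified, 6-FAM labelled by primer extension and HpaI-digested before capillary electrophoresis. Signal increase over DMSO was fitted.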

[17] = target: Oxysterols receptor LXR-beta (Homo sapiens) (UniProt P55055); experiment: ATG_LXRb_TRANS: Attagene TRANS-FACTORIAL HepG2 Assay for human Liver X Receptor beta (LXRb) (AID 2282981; active means hit-call score of the fitted dose curve at least 0.9, where 1 is the maximum); settings: HepG2 Attagene TRANS GAL4-LXRb reporter, mRNA
Method in brief: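 Measures induction of a Gal4-driven reporter transcript in HepG2 cells expressing an exogenous LXRb-Gal4 fusion. Cells are exposed to compound for 24 h before RNA isolation and RT-PCR with capillary electrophoresis detection.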

[18] = BSK_3C_TissueFactor: BioMAP Diversity Plus: 3C Assay for Tissue Factor Biomarker Activity (AID 2282997); settings: BioMAP 3C HUVEC, tissue factor biomarker readout; actives raise or lower the signal
Method in brief: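 HUVEC, 3C system, 24 h post-dose; Tissue Factor by ELISA; bidirectional fit vs DMSO baseline.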

[19] = BSK_3C_uPAR: BioMAP Diversity Plus: 3C Assay for Urokinase-type plasminogen activator receptor (uPAR) Biomarker Activity (AID 2282998); settings: BioMAP 3C HUVEC, uPAR biomarker ELISA; actives raise or lower the signal
Method in brief: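 Readout: ELISA for surface uPAR. System: human umbilical vein endothelial primary cells, 24 h after chemical exposure. Analysis: bidirectional fit, DMSO baseline.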

[20] = BSK_3C_VCAM1: BioMAP Diversity Plus: 3C Assay for Vascular cell adhesion molecule 1 (VCAM1) Biomarker Activity (AID 2282999); settings: BioMAP 3C HUVEC, VCAM1 ELISA, cytokine-stimulated; actives raise or lower the signal
Method in brief: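 Vascular primary endothelium (human umbilical vein) was exposed to chemicals and assayed 24 h later. VCAM-1 levels came from ELISA, with DMSO serving as baseline for bidirectional fitting.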

Sequence of Nuclear respiratory factor 1 (Homo sapiens) (Q16656 whole entry, looked up): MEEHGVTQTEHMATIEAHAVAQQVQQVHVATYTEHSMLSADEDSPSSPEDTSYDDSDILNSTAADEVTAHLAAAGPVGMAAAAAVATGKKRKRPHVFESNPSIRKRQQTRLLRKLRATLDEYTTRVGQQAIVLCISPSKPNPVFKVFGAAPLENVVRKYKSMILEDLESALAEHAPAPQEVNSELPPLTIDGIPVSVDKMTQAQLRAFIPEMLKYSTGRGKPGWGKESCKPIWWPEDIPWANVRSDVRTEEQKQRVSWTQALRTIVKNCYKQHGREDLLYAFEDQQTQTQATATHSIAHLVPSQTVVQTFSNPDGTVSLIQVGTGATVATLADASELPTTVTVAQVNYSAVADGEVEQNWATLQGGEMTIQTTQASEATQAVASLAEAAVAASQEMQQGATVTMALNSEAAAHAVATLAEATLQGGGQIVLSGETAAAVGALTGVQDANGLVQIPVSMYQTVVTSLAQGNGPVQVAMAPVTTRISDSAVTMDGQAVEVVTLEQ
Sequence of Bile acid receptor (Homo sapiens) (Q96RI1 whole entry, looked up, the tested form may be a part): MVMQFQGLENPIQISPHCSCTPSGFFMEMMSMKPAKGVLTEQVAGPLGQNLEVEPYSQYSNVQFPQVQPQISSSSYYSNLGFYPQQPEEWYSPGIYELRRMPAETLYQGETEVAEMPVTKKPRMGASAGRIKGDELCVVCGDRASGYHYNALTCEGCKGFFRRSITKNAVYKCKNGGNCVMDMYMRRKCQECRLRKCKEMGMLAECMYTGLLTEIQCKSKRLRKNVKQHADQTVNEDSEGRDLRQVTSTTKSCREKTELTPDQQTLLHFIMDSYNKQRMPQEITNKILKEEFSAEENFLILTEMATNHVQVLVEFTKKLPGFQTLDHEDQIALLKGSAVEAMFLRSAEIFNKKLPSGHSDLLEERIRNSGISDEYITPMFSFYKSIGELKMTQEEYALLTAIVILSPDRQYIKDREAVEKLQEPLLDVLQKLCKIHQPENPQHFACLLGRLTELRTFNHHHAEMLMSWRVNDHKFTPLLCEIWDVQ
Sequence of Nuclear receptor subfamily 4 group A member 2 (Homo sapiens) (P43354 whole entry, looked up, the tested form may be a part): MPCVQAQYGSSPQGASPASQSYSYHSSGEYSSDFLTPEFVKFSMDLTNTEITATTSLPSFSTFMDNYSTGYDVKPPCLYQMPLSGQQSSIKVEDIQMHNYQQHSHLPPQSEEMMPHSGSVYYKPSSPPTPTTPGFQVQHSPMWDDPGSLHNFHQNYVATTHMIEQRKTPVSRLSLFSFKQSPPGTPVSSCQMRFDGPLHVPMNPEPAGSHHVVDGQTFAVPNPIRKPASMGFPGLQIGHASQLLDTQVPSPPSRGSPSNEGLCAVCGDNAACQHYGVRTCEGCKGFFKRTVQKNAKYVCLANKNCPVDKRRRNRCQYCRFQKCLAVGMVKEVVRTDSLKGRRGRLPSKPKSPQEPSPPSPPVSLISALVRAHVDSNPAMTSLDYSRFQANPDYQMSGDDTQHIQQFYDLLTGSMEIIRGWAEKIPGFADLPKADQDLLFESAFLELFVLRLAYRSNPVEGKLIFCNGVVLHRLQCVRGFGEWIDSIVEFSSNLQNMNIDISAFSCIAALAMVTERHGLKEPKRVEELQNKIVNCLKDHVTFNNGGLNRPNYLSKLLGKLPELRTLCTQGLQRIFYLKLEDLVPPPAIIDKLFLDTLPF
Sequence of Glucocorticoid receptor (Homo sapiens) (P04150 whole entry, looked up, the tested form may be a part): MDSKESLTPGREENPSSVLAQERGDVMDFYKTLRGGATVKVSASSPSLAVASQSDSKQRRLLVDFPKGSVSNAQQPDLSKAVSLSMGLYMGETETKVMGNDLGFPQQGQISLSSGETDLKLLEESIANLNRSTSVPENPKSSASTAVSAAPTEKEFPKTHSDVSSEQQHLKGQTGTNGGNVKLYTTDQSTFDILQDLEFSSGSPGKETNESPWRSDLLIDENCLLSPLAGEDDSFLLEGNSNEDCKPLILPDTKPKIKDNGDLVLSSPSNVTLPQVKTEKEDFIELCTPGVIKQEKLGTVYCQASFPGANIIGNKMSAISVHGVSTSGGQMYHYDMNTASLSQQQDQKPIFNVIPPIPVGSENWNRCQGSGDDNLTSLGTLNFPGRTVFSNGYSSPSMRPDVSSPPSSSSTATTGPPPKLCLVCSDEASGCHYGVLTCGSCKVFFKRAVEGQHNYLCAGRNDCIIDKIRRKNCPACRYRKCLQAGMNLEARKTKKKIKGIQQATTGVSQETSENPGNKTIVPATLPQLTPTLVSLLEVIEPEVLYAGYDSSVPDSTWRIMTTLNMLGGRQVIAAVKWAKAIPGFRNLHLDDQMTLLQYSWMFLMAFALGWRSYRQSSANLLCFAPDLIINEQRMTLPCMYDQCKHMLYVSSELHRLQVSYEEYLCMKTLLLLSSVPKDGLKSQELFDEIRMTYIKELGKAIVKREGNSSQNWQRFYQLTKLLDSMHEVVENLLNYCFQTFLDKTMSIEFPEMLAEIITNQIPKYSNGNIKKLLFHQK
Sequence of Hepatocyte nuclear factor 4-alpha (Homo sapiens) (P41235 whole entry, looked up, the tested form may be a part): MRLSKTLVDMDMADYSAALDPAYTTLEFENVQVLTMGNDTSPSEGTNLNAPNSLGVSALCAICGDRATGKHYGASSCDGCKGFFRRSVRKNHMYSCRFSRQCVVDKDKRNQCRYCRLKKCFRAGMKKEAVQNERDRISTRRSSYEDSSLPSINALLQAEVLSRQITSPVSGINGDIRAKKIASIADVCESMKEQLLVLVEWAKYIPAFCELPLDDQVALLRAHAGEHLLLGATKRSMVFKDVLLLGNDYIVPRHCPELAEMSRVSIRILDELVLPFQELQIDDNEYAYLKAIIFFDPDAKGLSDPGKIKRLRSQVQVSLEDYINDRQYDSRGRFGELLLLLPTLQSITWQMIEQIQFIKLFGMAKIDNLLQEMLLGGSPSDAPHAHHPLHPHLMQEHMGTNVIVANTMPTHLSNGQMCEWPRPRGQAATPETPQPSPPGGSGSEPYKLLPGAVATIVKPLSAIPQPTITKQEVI
Sequence of Oxysterols receptor LXR-beta (Homo sapiens) (P55055 whole entry, looked up, the tested form may be a part): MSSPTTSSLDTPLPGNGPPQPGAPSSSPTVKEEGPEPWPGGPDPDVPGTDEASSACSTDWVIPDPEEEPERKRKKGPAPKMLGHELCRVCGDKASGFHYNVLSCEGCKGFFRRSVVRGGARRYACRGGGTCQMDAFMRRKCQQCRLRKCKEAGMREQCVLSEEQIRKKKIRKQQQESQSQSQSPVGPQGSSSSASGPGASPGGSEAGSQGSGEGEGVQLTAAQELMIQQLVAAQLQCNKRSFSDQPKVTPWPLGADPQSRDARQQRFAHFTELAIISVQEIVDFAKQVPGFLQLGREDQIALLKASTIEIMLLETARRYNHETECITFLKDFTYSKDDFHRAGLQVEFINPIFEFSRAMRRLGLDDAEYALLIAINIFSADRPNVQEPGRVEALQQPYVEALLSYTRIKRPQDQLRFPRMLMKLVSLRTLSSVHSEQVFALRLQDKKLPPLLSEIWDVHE
Sequence of Myc proto-oncogene protein (Homo sapiens) (P01106 whole entry, looked up): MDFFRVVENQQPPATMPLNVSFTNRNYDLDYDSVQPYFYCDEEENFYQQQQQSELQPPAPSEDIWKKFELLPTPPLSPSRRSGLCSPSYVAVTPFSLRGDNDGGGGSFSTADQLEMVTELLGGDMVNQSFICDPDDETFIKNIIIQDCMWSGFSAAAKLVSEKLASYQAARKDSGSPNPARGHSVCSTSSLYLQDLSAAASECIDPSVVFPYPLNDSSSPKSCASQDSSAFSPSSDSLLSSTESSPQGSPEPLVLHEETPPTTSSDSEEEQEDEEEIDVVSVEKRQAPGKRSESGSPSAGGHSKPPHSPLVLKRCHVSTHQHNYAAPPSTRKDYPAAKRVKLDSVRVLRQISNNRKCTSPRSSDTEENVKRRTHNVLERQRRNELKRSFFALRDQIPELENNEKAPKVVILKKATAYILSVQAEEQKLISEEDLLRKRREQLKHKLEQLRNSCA
Sequence of Transcriptional activator Myb (Homo sapiens) (P10242 whole entry, looked up): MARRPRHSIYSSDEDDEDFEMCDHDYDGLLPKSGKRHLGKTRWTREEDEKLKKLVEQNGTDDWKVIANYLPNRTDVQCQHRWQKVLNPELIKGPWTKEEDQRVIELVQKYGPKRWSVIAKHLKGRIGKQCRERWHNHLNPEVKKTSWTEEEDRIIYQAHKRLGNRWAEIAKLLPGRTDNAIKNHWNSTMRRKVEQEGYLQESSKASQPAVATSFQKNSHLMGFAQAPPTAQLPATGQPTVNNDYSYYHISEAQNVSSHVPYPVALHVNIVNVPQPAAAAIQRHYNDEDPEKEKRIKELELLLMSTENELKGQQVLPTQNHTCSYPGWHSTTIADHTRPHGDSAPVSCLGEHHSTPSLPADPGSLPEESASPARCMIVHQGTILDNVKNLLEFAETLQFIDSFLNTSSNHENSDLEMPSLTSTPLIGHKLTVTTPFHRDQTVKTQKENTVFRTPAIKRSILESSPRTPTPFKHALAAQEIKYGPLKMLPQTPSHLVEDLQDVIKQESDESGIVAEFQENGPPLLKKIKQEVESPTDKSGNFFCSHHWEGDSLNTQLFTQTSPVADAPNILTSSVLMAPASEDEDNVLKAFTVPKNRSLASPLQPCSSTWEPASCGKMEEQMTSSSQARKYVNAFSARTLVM
Sequence of Oxysterols receptor LXR-alpha (Homo sapiens) (Q13133 whole entry, looked up, the tested form may be a part): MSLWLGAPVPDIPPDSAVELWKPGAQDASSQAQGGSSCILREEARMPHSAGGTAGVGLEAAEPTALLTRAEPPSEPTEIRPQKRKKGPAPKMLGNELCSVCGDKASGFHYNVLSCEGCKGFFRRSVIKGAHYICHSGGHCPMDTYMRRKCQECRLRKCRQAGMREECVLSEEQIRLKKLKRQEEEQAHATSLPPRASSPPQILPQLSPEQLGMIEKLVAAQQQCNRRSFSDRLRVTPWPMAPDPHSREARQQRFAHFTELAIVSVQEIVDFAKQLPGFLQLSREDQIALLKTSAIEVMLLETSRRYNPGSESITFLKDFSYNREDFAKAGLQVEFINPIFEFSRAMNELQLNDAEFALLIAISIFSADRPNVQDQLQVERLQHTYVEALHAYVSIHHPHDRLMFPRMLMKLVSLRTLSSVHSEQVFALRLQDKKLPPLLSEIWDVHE

CCCCCOC(=O)CCCCC
outcome [1]: inactive | outcome [2]: inactive | outcome [3]: inactive | outcome [4]: inactive | outcome [5]: inactive | outcome [6]: inactive | outcome [7]: inactive | outcome [8]: inactive | outcome [9]: inactive

CCN1CCCC1=O
outcome [10]: inactive | outcome [11]: inactive | outcome [2]: inactive | outcome [12]: inactive | outcome [13]: inactive | outcome [3]: inactive | outcome [4]: inactive | outcome [5]: inactive | outcome [6]: inactive | outcome [14]: inactive | outcome [7]: inactive | outcome [8]: inactive | outcome [9]: inactive

CC(C)OC(=O)c1ccccc1
outcome [1]: inactive | outcome [15]: inactive | outcome [12]: inactive | outcome [3]: inactive | outcome [4]: inactive | outcome [14]: inactive | outcome [7]: inactive | outcome [8]: inactive | outcome [9]: inactive

C=C(C)C(=O)OCC(O)COc1ccc(C(C)(C)c2ccc(OCC(O)COC(=O)C(=C)C)cc2)cc1 (stereo not drawn)
outcome [1]: inactive | outcome [15]: inactive | outcome [16]: inactive | AC50 [13]: 27.4 µM (active) | AC50 [3]: 158 µM (active) | AC50 [4]: 130 µM (active) | outcome [5]: inactive | outcome [6]: inactive | AC50 [7]: 26.5 µM (active) | AC50 [8]: 17.8 µM (active) | outcome [9]: inactive

CC(C)(C)NC(=O)[C@H]1CC[C@H]2[C@@H]3CC[C@H]4NC(=O)C=C[C@]4(C)[C@H]3CC[C@]12C
outcome [10]: inactive | outcome [11]: inactive | outcome [2]: inactive | outcome [17]: inactive | outcome [12]: inactive | outcome [16]: inactive | outcome [3]: inactive | outcome [4]: inactive | outcome [5]: inactive | outcome [6]: inactive | outcome [14]: inactive | AC50 [7]: 100 µM (active) | outcome [8]: inactive | AC50 [9]: 38.7 µM (active)

CCc1cccc(C)c1N(C(=O)CS(=O)(=O)O)C(C)COC (stereo not drawn)
outcome [10]: inactive | outcome [11]: inactive | outcome [2]: inactive | outcome [15]: inactive | outcome [12]: inactive | outcome [13]: inactive | outcome [3]: inactive | outcome [4]: inactive | outcome [5]: inactive | outcome [6]: inactive | outcome [14]: inactive | outcome [7]: inactive | outcome [8]: inactive | outcome [9]: inactive | outcome [18]: inactive | outcome [19]: inactive | outcome [20]: inactive

C/C=C/C=C/CCCCCCCO
outcome [10]: inactive | outcome [11]: inactive | outcome [2]: inactive | outcome [17]: inactive | outcome [15]: inactive | AC50 [16]: 100 µM (active) | outcome [13]: inactive | outcome [3]: inactive | outcome [4]: inactive | outcome [5]: inactive | outcome [6]: inactive | AC50 [7]: 45.6 µM (active) | outcome [8]: inactive | outcome [9]: inactive

CCCCCCCC(=O)OCC(COC(=O)CCCCCCC)OC(=O)CCCCCCC
outcome [10]: inactive | outcome [11]: inactive | outcome [17]: inactive | outcome [12]: inactive | outcome [13]: inactive | outcome [3]: inactive | outcome [4]: inactive | outcome [6]: inactive | outcome [7]: inactive | outcome [8]: inactive | outcome [9]: inactive

N=C1C=CC(=C(c2ccc(N)cc2)c2ccc(N)cc2)C=C1
outcome [1]: inactive | AC50 [15]: 129 µM (active) | outcome [12]: inactive | outcome [16]: inactive | outcome [13]: inactive | AC50 [3]: 24.9 µM (active) | outcome [5]: inactive | AC50 [14]: 41.1 µM (active) | AC50 [7]: 9.02 µM (active) | outcome [8]: inactive | AC50 [9]: 33.4 µM (active)

CCOc1ccc(NC(N)=O)cc1
outcome [10]: inactive | outcome [11]: inactive | outcome [2]: inactive | outcome [17]: inactive | outcome [15]: inactive | outcome [12]: inactive | outcome [16]: inactive | outcome [13]: inactive | outcome [3]: inactive | outcome [4]: inactive | outcome [5]: inactive | outcome [6]: inactive | outcome [7]: inactive | outcome [8]: inactive
